# Where “and” joins values, the source holds several entries; their conditions need not be identical. Identical values can stand only once. Records with an inconclusive call do not appear. A call without a number means that no potency is given here. Some compounds were tested as several samples or in several runs, with calls that do not always agree. Calls of active or inactive are those of the source. Unless noted, the call rests on the fitted dose curve; in most records, active means well fitted curve in the direction sought with a large enough effect in the repeat runs; inconclusive means weak or mixed curves; inactive means no such curve, though single readings can be large; an effect the other way counts as inactive or inconclusive.
# How the values were obtained:
# [1] = qHTS assay to identify small molecule antagonists of the estrogen related receptor (ERR) signaling pathway from Tox21 library - cell viability counter screen (AID 1224834); further: nearly all actives have a fitted effect of over 30% in size; further: potency means the concentration at half of the fitted maximal effect
# Procedure, shortened: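 Counter screen run in ERR cells (2,000 cells/well): cells pre-incubated 6 h, then treated with compounds for 17.5 h at 37 C. Fluorescence was read 30 min after CellTiter-Fluor addition.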
# [2] = target: Luciferin 4-monooxygenase (Photinus pyralis) (UniProt P08659); test: qHTS assay to identify small molecule inhibitors of firefly luciferase (AID 1224835); further: nearly all actives have a fitted effect of over 25% in size; further: potency means the concentration at half of the fitted maximal effect
# Chain of Luciferin 4-monooxygenase (Photinus pyralis) (P08659 whole entry, looked up): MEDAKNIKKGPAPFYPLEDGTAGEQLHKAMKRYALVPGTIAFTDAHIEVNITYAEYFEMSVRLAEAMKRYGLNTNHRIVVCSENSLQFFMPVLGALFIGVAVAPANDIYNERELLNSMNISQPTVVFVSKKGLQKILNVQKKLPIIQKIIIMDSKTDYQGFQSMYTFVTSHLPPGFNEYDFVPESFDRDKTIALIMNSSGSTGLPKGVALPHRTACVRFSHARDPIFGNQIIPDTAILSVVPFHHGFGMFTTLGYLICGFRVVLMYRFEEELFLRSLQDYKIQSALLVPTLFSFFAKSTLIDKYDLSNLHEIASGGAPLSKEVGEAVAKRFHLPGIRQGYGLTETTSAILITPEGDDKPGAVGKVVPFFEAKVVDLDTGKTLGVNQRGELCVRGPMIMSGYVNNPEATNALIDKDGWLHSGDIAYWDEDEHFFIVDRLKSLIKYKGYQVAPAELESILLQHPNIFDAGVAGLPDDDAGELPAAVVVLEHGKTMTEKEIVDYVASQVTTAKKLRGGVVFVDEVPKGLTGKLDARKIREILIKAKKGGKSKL
# Procedure, shortened: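 Biochemical qHTS: compounds run as interplate titrations against purified firefly enzyme, with D-luciferin and ATP each at its KM concentration. Light output recorded by CCD imaging.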
# [3] = qHTS assay to identify small molecule agonists of the constitutive androstane receptor (CAR) signaling pathway - cell viability counter screen (AID 1224836); further: nearly all actives have a fitted effect of over 45% in size
# Procedure, shortened: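 23 h treatment, 37 C, 5% CO2. Cell line: HepG2 stably expressing hCAR with a CYP2B6-2.2kb construct. Co-treatment: PK11195, 0.75 uM final. Read-out: CellTiter-Fluor fluorescence intensity.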
# [4] = qHTS assay to identify small molecule antagonists of the constitutive androstane receptor (CAR) signaling pathway - cell viability counter screen (AID 1224837); further: nearly all actives have a fitted effect of over 45% in size
# Procedure, shortened: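 CITCO at 50 nM final was added alongside compounds (15 concentrations) to double-stable hCAR/CYP2B6-2.2kb HepG2 cells. Following 23 hr at 37 C, cell viability was quantified by CellTiter-Fluor fluorescence intensity.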
# [5] = target: Nuclear receptor subfamily 1 group I member 3 (Homo sapiens) (UniProt Q14994); test: qHTS assay to identify small molecule antagonists of the constitutive androstane receptor (CAR) signaling pathway (AID 1224838); further: nearly all actives have a fitted effect of over 40% in size
# Chain of Nuclear receptor subfamily 1 group I member 3 (Homo sapiens) (Q14994 whole entry, looked up): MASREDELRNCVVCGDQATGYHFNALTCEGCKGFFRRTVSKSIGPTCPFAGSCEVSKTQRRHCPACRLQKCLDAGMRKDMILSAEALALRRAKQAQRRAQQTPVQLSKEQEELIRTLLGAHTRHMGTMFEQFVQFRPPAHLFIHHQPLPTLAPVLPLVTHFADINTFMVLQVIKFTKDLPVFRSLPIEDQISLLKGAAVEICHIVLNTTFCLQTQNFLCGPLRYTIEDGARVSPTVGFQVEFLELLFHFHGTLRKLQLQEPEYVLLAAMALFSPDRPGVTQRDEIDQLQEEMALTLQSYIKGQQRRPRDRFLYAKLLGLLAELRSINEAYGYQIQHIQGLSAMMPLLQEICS
# Procedure, shortened: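 Inhibition of CITCO-driven (50 nM final) CYP2B6 reporter expression is measured in HepG2 cells stably carrying hCAR. Fifteen compound concentrations are applied for 24 h at 37 C, followed by luciferase luminescence.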
# [6] = target: Nuclear receptor subfamily 1 group I member 3 (Homo sapiens) (UniProt Q14994); test: qHTS assay to identify small molecule agonists of the constitutive androstane receptor (CAR) signaling pathway (AID 1224839); further: nearly all actives have a fitted effect of over 15% in size; further: potency means the concentration at half of the fitted maximal effect
# Procedure, shortened: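 Compounds tested at 15 concentrations on HepG2 cells stably harbouring hCAR and CYP2B6-2.2kb reporter constructs, co-treated with PK11195 (0.75 uM final), 24 h at 37 C; luminescent reporter signal quantified.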
# [7] = qHTS assay to identify small molecule antagonists of the estrogen related receptor signaling pathway with the pleiotropic PPARgamma coactivator (PGC) from Tox21 10K library - cell viability counter screen (AID 1224840; active means well fitted cell-killing curve with a large enough effect in the repeat runs, not every such curve was filed as active; further: nearly all actives have a fitted effect of over 40% in size)
# Procedure, shortened: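 Readout: fluorescence intensity from CellTiter-Fluor after 30 min at 37 C/5% CO2. Preceded by 17.5 h treatment of PGC/ERR cells with DMSO-dissolved compounds, added 6 h post-seeding.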
# [8] = target: Thyrotropin receptor (Homo sapiens) (UniProt P16473); test: qHTS assay to identify small molecule agonists of the thyroid stimulating hormone receptor (TSHR) signaling pathway (AID 1224843; calls by dose curve; further: nearly all actives have a fitted effect of over 45% in size)
# Chain of Thyrotropin receptor (Homo sapiens) (P16473 whole entry, looked up): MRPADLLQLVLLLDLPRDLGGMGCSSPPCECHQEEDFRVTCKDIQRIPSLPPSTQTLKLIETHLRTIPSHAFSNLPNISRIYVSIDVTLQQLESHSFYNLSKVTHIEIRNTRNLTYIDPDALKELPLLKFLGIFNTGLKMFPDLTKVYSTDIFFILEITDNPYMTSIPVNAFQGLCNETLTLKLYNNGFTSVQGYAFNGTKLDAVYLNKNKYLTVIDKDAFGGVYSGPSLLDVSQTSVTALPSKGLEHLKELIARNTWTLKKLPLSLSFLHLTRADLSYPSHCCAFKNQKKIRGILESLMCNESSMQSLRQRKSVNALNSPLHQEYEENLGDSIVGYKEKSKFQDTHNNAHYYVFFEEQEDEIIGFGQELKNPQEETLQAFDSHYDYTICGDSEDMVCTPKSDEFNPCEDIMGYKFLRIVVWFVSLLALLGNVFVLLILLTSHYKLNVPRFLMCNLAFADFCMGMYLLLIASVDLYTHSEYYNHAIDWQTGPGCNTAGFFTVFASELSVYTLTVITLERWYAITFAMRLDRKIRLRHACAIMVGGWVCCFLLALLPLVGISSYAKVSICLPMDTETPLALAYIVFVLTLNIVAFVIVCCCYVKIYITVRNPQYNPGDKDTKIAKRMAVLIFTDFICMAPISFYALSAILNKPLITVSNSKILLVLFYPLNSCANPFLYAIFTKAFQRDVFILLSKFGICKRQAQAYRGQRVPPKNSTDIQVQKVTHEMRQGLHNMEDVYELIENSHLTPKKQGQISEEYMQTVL
# Procedure, shortened: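 HEK293/TSHR, 800 cells/well; cpd 30 min RT; add cAMP-d2 + anti-cAMP-cryptate, 1 h RT; fluorescence read on plate reader. 15-pt titration, n=3.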
# [9] = qHTS assay to identify small molecule agonists of the hypoxia (HIF-1) signaling pathway - cell viability counter screen (AID 1224844; calls by dose curve; further: nearly all actives have a fitted effect of over 50% in size; further: potency means the concentration at half of the fitted maximal effect)
# Procedure, shortened: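 In this counter screen, HRE-bla ME-180 cell viability after 17 hrs of compound exposure at 37C was read by CellTiter-Glo luminescence, multiplexed with the beta-lactamase reporter measurement.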
# [10] = qHTS assay to identify small molecule agonists of H2AX (AID 1224845; active means well fitted activation curve with a large enough effect in the signal ratio in the repeat runs, not every such curve was filed as active; the % refers to the signal ratio)
# Procedure, shortened: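 Wild-type CHO-K1 cells, plated overnight, exposed 3hr at 37C to 15 concentrations (0.76% DMSO final). Lysed, then HTRF anti-pH2AX (S139) cryptate and anti-H2AX-d2 antibodies, 24 hr room temperature; 665/620 nm emission read.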
# [11] = qHTS assay to identify small molecule agonists of the hypoxia (HIF-1) signaling pathway (AID 1224846; active means well fitted activation curve with a large enough effect in the signal ratio in the repeat runs, not every such curve was filed as active; the % refers to the signal ratio)
# Procedure, shortened: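 ME-180 HRE-bla reporter cells; compounds in DMSO, 17 h at 37C; read-out beta-lactamase via CCF4-AM FRET.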
# [12] = qHTS assay to identify small molecule agonists of H2AX - cell viability counter screen (AID 1224847; calls by dose curve; further: top concentration of the series differs between compounds; nearly all actives have a fitted effect of over 30% in size)
# Procedure, shortened: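 Compounds tested at 15 concentrations were incubated 3 hr at 37C with wild-type CHO-K1 cells; cellular ATP-based luminescence (CellTiter-Glo) indicated viability.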
# [13] = qHTS RealTime-Glo MT Cell Viability Assay in HEK293 cells - 32 hour (AID 1224868); further: nearly all actives have a fitted effect of over 50% in size; further: potency means the concentration at half of the fitted maximal effect
# Procedure, shortened: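 HEK293 cells seeded with NanoLuc/prosubstrate reagent, rested 5 h at 37 C, then dosed and kept at 37 C up to 40 h. Nonlytic real-time luminescence from viable cells read at 0, 8, 16, 24, 32 and 40 h.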
# [14] = qHTS assay to identify small molecule antagonists of the estrogen related receptor signaling pathway with the pleiotropic PPARgamma coactivator (PGC) from Tox21 10K library (AID 1224841; call rule not given here; further: actives are mostly falling curves and most rising ones were filed inactive; nearly all actives have a fitted effect of over 50% in size; further: potency means the concentration at half of the fitted maximal effect)
# Procedure, shortened: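 One-Glo luminescence, measured after half an hour at room temperature, quantified reporter output of PGC/ERR cells. These had been plated at 2,000 per well, incubated 6 h, dosed with compounds in DMSO, then kept 18 h at 37 C.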
# [15] = qHTS assay to identify small molecule agonists of the estrogen related receptor signaling pathway with the pleiotropic PPARgamma coactivator (PGC) from Tox21 10K library (AID 1224842); further: nearly all actives have a fitted effect of over 15% in size
# Procedure, shortened: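 PGC/ERR reporter cell line, 2,000 cells per well, incubated 6 h at 37 C before 23 nL compound in DMSO was added. After 18 h at 37 C, One-Glo luminescence read following 30 min at room temperature.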
# [16] = qHTS assay to identify small molecule agonists of the estrogen related receptor (ERR) signaling pathway from Tox21 library (AID 1224849; calls by dose curve; further: nearly all actives have a fitted effect of over 15% in size); conditions: ERR reporter cell line, ONE-Glo luciferase, 18 h; at 92.4 µM (top of the series)
# Procedure, shortened: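 Luciferase activity in ERR pathway reporter cells served as the agonist readout; exposure lasted 18 h at 37 C, with ONE-Glo detection after 30 min at room temperature.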
# [17] = qHTS RealTime-Glo MT Cell Viability Assay in HepG2 cells - 24 hour (AID 1224867); further: nearly all actives have a fitted effect of over 50% in size
# Procedure, shortened: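 HepG2 cells (600/well) were dispensed with RealTime-Glo reagents, incubated 5 h at 37 °C, then treated with compounds in DMSO for up to 40 h. Nonlytic NanoLuc luminescence reflecting viable cells was read at each stated time point.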
# [18] = A CellTox Green Cytotoxicity Assay to monitor cytotoxicity in HEK293 cells - 0 hour (AID 1224869); further: nearly all actives have a fitted effect of over 50% in size
# Procedure, shortened: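 Real-time, in one plate: 600 HEK293 cells/well with dead-cell DNA dye, pinned compound after 5 h, 37 C incubation over 40 h; viable cells give no appreciable fluorescence.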
# [19] = qHTS assay to identify small molecule antagonists of the estrogen related receptor (ERR) signaling pathway from Tox21 library (AID 1224848)
# Procedure, shortened: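 Compounds dissolved in DMSO are pin-transferred onto ERR reporter cells (2,000 per well) that have settled for 6 h at 37 C. Plates then incubate 18 h at 37 C before ONE-Glo luciferase reagent and a luminescence read 30 min later.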
SMILES,Potency [1],Potency [2],Potency [3],Potency [4],Potency [5],Potency [6],Potency [7],Potency [8],Potency [9],Potency [10],outcome [11],Potency [12],Potency [13],Potency [14],Potency [15],"activity change, positive = activation [16]",Potency [17],Potency [18],Potency [19]
Nc1ccc(-c2ccccc2)cc1,8.87 µM (active) and inactive,57.9 µM (active) and 63.3 µM (active),inactive,inactive,inactive,30.6 µM (active),inactive,inactive,28.3 µM (active) and inactive,inactive,inactive,inactive,7.98 µM (active) and inactive,,,,,,
C=C(C)C(=O)OCC1CO1 (stereo unspecified),inactive,inactive,inactive,inactive,inactive,inactive,inactive,inactive,inactive,inactive,inactive,,inactive,inactive,inactive,-2.17% (inactive) and 2.32% (inactive),inactive,inactive,
NCc1cccnc1,inactive,inactive,inactive,inactive,inactive,inactive,inactive,inactive,inactive,inactive,inactive,inactive,inactive,inactive,inactive,,inactive,inactive,
O=c1oc2ccccc2c(O)c1C(CC(O)c1ccc(-c2ccc(Br)cc2)cc1)c1ccccc1 (stereo unspecified),inactive,inactive,inactive,inactive,inactive,inactive,inactive,,52 µM (active) and inactive,inactive,,,inactive,,,,inactive,inactive,
C#C[C@]1(O)CC[C@H]2[C@@H]3CCC4=CC(=O)CC[C@]4(C)[C@H]3CC[C@@]21C,inactive,inactive,inactive,inactive,inactive,inactive,inactive,inactive,inactive,inactive,,inactive,inactive,,,,,inactive,
COc1ccc(C=O)cc1,inactive,inactive,inactive,inactive,inactive,inactive,inactive,inactive,inactive,inactive,inactive,inactive,inactive,,,,,,
Nc1ccncc1,inactive,inactive,inactive,inactive,inactive,inactive,inactive,inactive,inactive,inactive,,inactive,inactive,,,,inactive,inactive,
c1ccc(N=Nc2ccccc2)cc1,inactive,18.2 µM (active) and 22.4 µM (active),inactive,inactive,inactive,inactive,inactive,inactive,inactive,inactive,inactive,inactive,inactive,inactive,inactive,,inactive,,
Nc1cccnc1,inactive,inactive,inactive,inactive,inactive,inactive,inactive,inactive,inactive,inactive,inactive,inactive,inactive,,,,,inactive,
CCCCCCOC(=O)c1ccccc1C(=O)OCCCCCC,inactive,inactive,inactive,inactive,inactive,27.9 µM (active) and 30.6 µM (active),inactive,inactive,inactive,inactive,inactive,inactive,inactive,,,,,,
Oc1c(Cl)c(Cl)c(Cl)c(Cl)c1Cl,inactive,34.9 µM (active) and inactive,inactive,inactive,inactive,21.2 µM (active) and 15.4 µM (active),inactive,inactive,inactive,inactive,inactive,,inactive,,,,,inactive,
CCOC(=O)C(C)OC(=O)c1cc(Oc2ccc(C(F)(F)F)cc2Cl)ccc1[N+](=O)[O-] (stereo unspecified),inactive,inactive,inactive,inactive,inactive,54.2 µM (active) and inactive,inactive,,inactive,inactive,inactive,inactive,30.7 µM (active),24.2 µM (active),inactive,,,,21.6 µM (active)
C=CCN(CC=C)C(=O)C(Cl)Cl,inactive,inactive,inactive,inactive,inactive,inactive,inactive,inactive,inactive,inactive,inactive,,inactive,,,,,inactive,
Nn1cnnc1,inactive,inactive,inactive,inactive,inactive,inactive,inactive,inactive,inactive,inactive,inactive,inactive,inactive,,,,inactive,,
Cc1cc(Cl)ccc1OCCCC(=O)O,inactive,73.8 µM (active),inactive,inactive,inactive,inactive,inactive,inactive,inactive,inactive,inactive,inactive,inactive,,,,inactive,inactive,
CC(C)C(=O)OCC(C)(C)C(OC(=O)C(C)C)C(C)C (stereo unspecified),inactive,inactive,inactive,inactive,inactive,inactive,inactive,inactive,inactive,inactive,inactive,,inactive,inactive,inactive,,,,
